# Compound activity from PubChem.
# Sampled rows, rich in hits. Any-hit rate of the full collection: about 4%.
# Peg3 prom inh: Peg3 promoter activity inhibition; HeLa PEG-Prom luciferase reporter, luminescence, overnight; inhibition, % at 20 µM; 360,000 tested, 1.7% active; AID 588405;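 active = inhibition of at least 50% at 20 µM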
# CF NFkB block: inhibitors of cystic fibrosis induced NF-kB; inhibition, % at 5 µM; KKLEB NF-kB-GFP reporter, PAF-induced, GFP fluorescence overnight; AID 588850; 360,000 tested, 0.86% active;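 active = at least 50% inhibition at 5 µM, scaled per plate between neutral and stimulator controls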;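 note: PAF is a Pseudomonas aeruginosa culture filtrate used as stimulus; plate controls were PAF-stimulated DMSO wells for no effect and unstimulated DMSO wells for full effect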
# TWEAK-Fn14 inh: blocks TWEAK-Fn14 interaction in a reporter cell assay. 360,000 tested, 2% active. inhibition, % at 10 µM. TWEAK-stimulated Fn14 reporter cells, luciferase luminescence, 8 h; in the data active = inhibition above about 50%
# KKLEB tox: CF airway cell cytotoxicity counter-screen; activity change (cytotoxicity), % at 5 µM; KKLEB CF airway cells viability, ATPlite luminescence, overnight; hits give low values; cells stimulated with P. aeruginosa culture filtrate; 360,000 tested, 0.36% active; AID 602141;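 active = corrected activity change at or below -50% at 5 µM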
# TROY NFkB inh: blocks TROY-dependent signaling in reporter cells. Q293 LMP1-TROYcd NF-kB luciferase reporter, 4 h. inhibition, % at 10 µM. 360,000 tested, 0.98% active. AID 1347056;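 active = compounds whose plate-normalised and pattern-corrected inhibition of the luciferase reporter signal at the single screening dose is 50% or more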
# HIF-2a inh: HIF-2a inhibition; 786-0 RCC cells HIF-2a reporter, luciferase luminescence, overnight; inhibition, % at 18.8 µM; 360,000 tested, 0.72% active; AID 624352;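 active = inhibition of the luminescence signal of 40% or more relative to plate controls, in a single-dose primary screen at 18.75 µM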
# CF NFkB inh conf: CF NF-kB inhibition confirmation, single concentration | shares compounds with CF NFkB block | KKLEB CF airway cells, PAF-induced NF-kB-GFP fluorescence, overnight | inhibition, % at 5 µM | 1,300 tested, 64% active; in the data active = inhibition above about 40%;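 note: stimulus PAF is a Pseudomonas aeruginosa filtrate and not platelet activating factor; plate controls were DMSO wells with stimulus for no effect and unstimulated DMSO wells for full effect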
# Active calls of the source: *; nt = no result shown.
SMILES,Peg3 prom inh,CF NFkB block,TWEAK-Fn14 inh,KKLEB tox,TROY NFkB inh,HIF-2a inh,CF NFkB inh conf
COc1ccc(OC)c(Nc2ncnc3ccc(Br)cc23)c1,37,54*,36,-24,18,33,68*
Cc1c(C(=O)OCC(C)C)[nH]c2c1C(=O)CC(c1ccco1)C2 (stereo not given),-41,51*,19,-24,-2,-61,53*
O=C(O)C(CCCCNS(=O)(=O)c1ccc(F)cc1)NS(=O)(=O)c1ccc(F)cc1 (stereo not given),11,-17,1,0,18,8,nt
CCN(C[C@H]1N[C@@](Cc2ccccc2)(C(=O)OC)[C@H]2C(=O)N(Cc3ccccc3)C(=O)[C@@H]12)C(=O)Nc1ccc(C(F)(F)F)cc1,31,51*,84*,6,50*,-60,35
C/C=C/COC(=O)c1[nH]c2c(c1C)C(=O)CC(c1ccco1)C2 (stereo not given),-6,62*,27,-32,-21,15,85*
Cc1ccc(N2CCN(C(=O)C(=O)c3ccc4c(c3)OCO4)CC2)cc1,nt,nt,nt,nt,nt,-88,nt
CC(C)(C)c1ccc(C(=O)N/C(N)=N/c2nc3ccccc3o2)cc1,-1,1,24,-2,9,-13,nt
CC(=O)C(Cc1ccccc1)NC(=O)CCl (stereo not given),23,-3,8,-22,-24,18,nt
NC(=O)c1ccsc1NC(=O)c1ccc([N+](=O)[O-])o1,47,59*,19,-29,-14,-22,-15
Clc1ccc(CN2CCN(c3ncccn3)CC2)cc1,-3,27,4,15,20,-4,nt
O=C(/C=C/c1cccs1)Nc1cccc(NC(=O)/C=C/c2cccs2)n1,27,58*,73*,-22,26,-227,64*
COc1ccc(C(C(=O)NCc2ccccc2)n2c(=O)c(-c3ccco3)nc3ccccc32)cc1 (stereo not given),nt,nt,nt,nt,nt,1,nt
CCCc1nnc(NC(=O)C2CCN(C(=O)C3CC(=O)N(c4ccc(C)cc4)C3)CC2)s1 (stereo not given),-4,-3,12,9,-7,4,nt
CCCCN(C)C(=O)c1ccc(Nc2nc(C(N)Cc3ccc(C(F)(F)F)cc3)cs2)nc1 (stereo not given),96*,51*,3,-44,18,1,20
O=S(=O)(c1ccc(Cl)cc1)N1CCN(c2ncnc3sccc23)CC1,24,-20,34,8,22,28,nt
Nc1cccc2c1C(=O)N(C(=O)/C=C/c1ccc(F)cc1)C2=O,102*,65*,84*,-24,16,29,15
COc1ccccc1-c1cc(NC=O)c2ncc(-c3cccc(C(C)=O)c3)n2c1,42,59*,47,-19,4,-29,44*
Nc1c(Cl)c(Cl)nc(C(=O)N/N=C/c2cccnc2)c1Cl,-7,51*,26,-8,6,4,40
O=C(NC1CCCCC1)c1cc(C2CC2)nn1-c1ccccc1,14,7,-24,5,-11,6,nt
CCN(c1ccc(OC)cc1)c1ncnc2nc[nH]c12,13,66*,59*,3,38,18,86*
Cc1cccc(-n2c(SCc3ccc([N+](=O)[O-])cc3)nnc2-c2c[nH]c3ccccc23)c1,20,51*,24,-40,8,18,21
Cc1cc(C(=O)OCC(=O)c2ccc(Cl)c([N+](=O)[O-])c2)c2cccc(C)c2n1,11,-9,-5,4,1,-1,nt
Cc1cc(C)n(C(=O)/C(C#N)=N\Nc2ccccc2[N+](=O)[O-])n1,14,-19,14,3,1,7,nt
CN(C)S(=O)(=O)c1cccc(NC(=O)COC(=O)c2ccc3ccccc3n2)c1,12,-26,-14,16,1,21,nt
COc1cc(O)cc2cc3c(c(O)c12)C(=O)CC(C)(O)O3 (stereo not given),-66,60*,1,4,13,-14,52*
SMILES,Peg3 prom inh,CF NFkB block,TWEAK-Fn14 inh,KKLEB tox,TROY NFkB inh,HIF-2a inh,CF NFkB inh conf
CCCOc1cccc(C2C(C(=O)c3cc4ccccc4o3)=C(O)C(=O)N2c2cc(C)on2)c1 (stereo not given),4,66*,-3,-2,-14,-2,24
CCOC(=O)[C@]12CCCC=C1N(Cc1ccco1)C(=O)[C@H](CC(=O)N1CCCC1)C2,nt,nt,36,nt,-14,12,nt
Cn1cccc1C(=O)NC(=O)COC(=O)c1ccc(S(C)(=O)=O)c([N+](=O)[O-])c1,102*,67*,96*,-18,30,36,59*
CCN1CCN(Cc2ccc(NC(=O)c3ccc(C)c(NC(=O)c4ccnnc4)c3)cc2C(F)(F)F)CC1,6,46,-21,-19,-5,21,nt
CCOC(=O)Nc1nc(-c2ccccc2)c(C(=O)c2ccccc2)s1,-27,53*,15,-38,8,23,77*
CC1CC(C)(C)NC(=S)N1CCCC(=O)Nc1ccc(Cl)cc1 (stereo not given),16,-6,29,24,3,13,nt
C[C@H]1CN([C@@H](C)CO)S(=O)(=O)c2ccc(Br)cc2O[C@@H]1CN(C)S(=O)(=O)c1ccccc1F,4,-21,11,16,14,-5,nt
CC(=O)Oc1c(Br)cc(N(C(C)=O)S(=O)(=O)c2ccccc2)c2ccccc12,-8,88*,38,-41,4,-3,74*
NC(=O)c1sc2nc3c(c(-c4ccco4)c2c1N)CCCC3,11,65*,-17,-11,10,22,80*
COc1ccc2[nH]c3c(c2c1)CCNC3=O,0,52*,61*,-6,25,-20,83*
COc1ccc(N2CCN(C(=O)c3ccc(CNS(=O)(=O)c4ccc(C)cc4)cc3)CC2)cc1,-4,9,28,-12,7,-15,nt
O=C(O)c1cc(-c2ccc3c(c2)OCO3)nc2ccc(Cl)cc12,-59,20,-17,6,-54,-62,nt
COc1ccc(/C=N/NC(=O)c2[nH]c3ccc(Br)cc3c2-c2ccccc2)cc1,-10,81*,-30,-33,22,26,81*
O=C(Cn1cnc2ccccc2c1=O)c1ccccc1,-56,-5,-4,11,-28,-58,nt
C=C(CCC(=O)c1ccccc1)C(=O)c1ccccc1,63*,80*,57*,-40,-34,-50,-63
Cc1ccc(C(=O)Nc2ccc(S(=O)(=O)NCc3ccco3)cc2)cc1,-36,3,-7,-1,-75,-61,nt
C=CC[C@@H](CC(=O)N[C@H](CO)Cc1ccccc1)C(=O)NC[C@H](OC(=O)[C@@H](CC=C)Cc1ccc(F)cc1)c1ccccc1,79*,54*,29,-41,5,-2,63*
COc1ccc(-c2c(NC(=O)c3ccco3)oc3ccccc3c2=O)cc1OC,-3,22,7,-2,-1,5,nt
